Experimental data from paper PMC4552634, “A New Set of Chemical Starting Points with Plasmodium falciparum Transmission-Blocking Potential for Antimalarial Drug Discovery” (PLoS ONE, 2015).
Out of some 13,000 compounds screened, about 3,200 (25%) showed an effect of 50% or more. This is one part of the list.

What follows are compounds tested on P. falciparum stage V gametocytes. Conditions: 48 h, 5 µM; inhibitor.
Parameters: BacTiter-Glo ATP luminescence viability of purified stage V gametocytes in 384-well plates, per cent inhibition versus DMSO
COc1ccc(-c2ccc(NC(=O)c3cccs3)cc2)cc1CN1CCCN(C)CC1 [TCMDC-132509] was tested, and the “% Inhibition” value was -9.366%. With O=C(Nc1cccc(-c2csc(NC(=O)c3ccc4ccccc4c3)n2)c1)c1ccc2ccccc2c1 [TCMDC-124033] the “% Inhibition” value was -5.611%. With COc1ccc2nc(C)cc(NN=Cc3ccccc3F)c2c1 [TCMDC-142083] the “% Inhibition” value was 38.04%. With C=CCc1cc(Cc2cnc(N)nc2N)c2ccc(C)nc2c1OC [TCMDC-137891] the “% Inhibition” value was -15.21%. O=C(NCc1ccccc1)NC1CCN(c2ccnc3cc(Cl)ccc23)C1 (centres unmarked) [TCMDC-133402] was tested, and the “% Inhibition” value was -15.46%. With Cc1nc(N)nc(N)c1-c1cc(Cl)c(Cl)c(Cl)c1 [TCMDC-137398] the “% Inhibition” value was 11.14%. With COc1cccc(-c2cc(C(=O)NC3CCC(N4CCC(c5ccccc5C)CC4)CC3)[nH]n2)c1 (stereo not drawn) [TCMDC-133532] the “% Inhibition” value was 73.16%. With O=C(NCCCc1ccccc1)c1csc(C2CCCN(C(=O)c3ccc(O)c(-c4ccccc4)c3)C2)n1 (centres unmarked) [TCMDC-140153] the “% Inhibition” value was -2.163%. O=C(NCc1ccccc1)Nc1ccc(-c2ccc(-c3nc4ccc(C(F)(F)F)cc4[nH]3)cc2)cc1 [TCMDC-133157] was tested, and the “% Inhibition” value was -8.983%. In the case of CCCCc1ccc(-c2ccc3[nH]c(C)c(Br)c(=O)c3c2)cc1 [TCMDC-135463], the “% Inhibition” value is reported as 34.89%. For O=C(NCc1ccc(Cl)cc1)c1ccc(CN2CCCN(Cc3cccc(O)c3)CC2)cc1 [TCMDC-136442], the “% Inhibition” value was 2.881%. For Fc1ccc(CNc2ncc(-c3ccsc3)c(-c3nccs3)n2)cc1 [TCMDC-125372], the “% Inhibition” value was 57.46%. With COc1ccc(NC(=O)[C@H](CC(C)C)Nc2ccnc(Nc3ccccc3)n2)cc1 [TCMDC-134750] the “% Inhibition” value was -9.476%. In the case of Nc1nc(N)c2c(ccc3c2ccn3Cc2ccccn2)n1 [TCMDC-137980], the “% Inhibition” value is reported as 111.5%. Cc1ccccc1C1CCN(C2CCC(NC(=O)/C=C/c3ccc(C(F)(F)F)cc3)CC2)CC1 (stereo not drawn) [TCMDC-133511] was tested, and the “% Inhibition” value was -86.18%. With COc1ccc(CNC(=O)c2cnc3cc(-c4c(C)noc4C)ccc3c2Nc2ccccc2C(C)(C)C)cc1.Cl [TCMDC-136367] the “% Inhibition” value was -23.94%. For COc1cc(CNC[C@@H](O)[C@H](Cc2ccccc2)NC(=O)c2cc(OC(C)C)cc(N3CCCCS3(=O)=O)c2)cc(OC)c1 [TCMDC-134525], the “% Inhibition” value was 23.04%. COc1cccc(-c2cccc(CNC3CCN(CC4Cn5c(=O)ccc6ccc(F)c4c65)CC3)c2)c1 (centres unmarked) [TCMDC-134412] was tested, and the “% Inhibition” value was 5.028%. With Cc1[nH]c(C)c(-c2ccc(OCc3ccccc3C(F)(F)F)nc2)c(=O)c1Br [TCMDC-135796] the “% Inhibition” value was 65.1%. For COc1ccc(CN2CCCN(Cc3cccc(NC(=O)c4ccc(-c5ccccc5)cc4)c3)CC2)cc1 [TCMDC-141839], the “% Inhibition” value was 80.31%. With O=c1ccc2ccc(F)c3c2n1CC3CN1CCC(NCc2ccc(-c3cccc(Cl)c3)nc2)CC1 (stereo not drawn) [TCMDC-134409] the “% Inhibition” value was -72.08%. With CCCC(N)C(=O)NC1CCN(c2c(F)c(N)c3c(=O)c(C(=O)O)cn4c3c2Oc2ccccc2-4)C1 (centres unmarked) [TCMDC-125701] the “% Inhibition” value was 40.26%. In the case of COc1ccc(NC(=O)[C@H](Cc2ccccc2)Nc2cc(C)nc(NCCc3ccccn3)n2)cc1 [TCMDC-134746], the “% Inhibition” value is reported as 109.1%. For CN(C)Cc1c(O)ccc2[nH]c(-c3cccc(F)c3)nc12 [TCMDC-136535], the “% Inhibition” value was -72.73%. CN(C)c1ccc(-c2csc(C(=O)NCC3CCN(CC4CCCCC4)C3)c2)cc1.O=C(O)C(F)(F)F (stereo not drawn) [TCMDC-134424] was tested, and the “% Inhibition” value was 97.4%. In the case of CO/C(=C\C=C\c1cc2cc(Cl)c(Cl)cc2[nH]1)C(=O)NCCCCN1CCN(c2ccccc2OC)CC1 [TCMDC-139178], the “% Inhibition” value is reported as -64.2%. With Cc1ccc(C)c2sc(N(CCCn3ccnc3)C(=O)c3ccco3)nc12 [TCMDC-124924] the “% Inhibition” value was 13.91%. In the case of CC(C)(C)NCCN(Cc1ccc(-c2ccc(C(F)(F)F)cc2)cc1)C(=O)Cn1c(SCc2ccc(F)cc2)nc(=O)c2c1CCC2 [TCMDC-140978], the “% Inhibition” value is reported as 110.1%. CC(=O)Nc1ccc(OCCCN(Cc2ccccc2C(F)(F)F)c2ccc(C(F)(F)F)c(C#N)c2)c(Cl)c1 [TCMDC-132785] was tested, and the “% Inhibition” value was 61.05%. For Cc1cc(C(=O)CN2C(=O)NC(C)(c3cccc4ccccc34)C2=O)c(C)n1Cc1ccco1 (stereo not drawn) [TCMDC-125264], the “% Inhibition” value was 12.34%. For O=C(NCc1cc2c(cc1Cl)OCO2)c1ccc(CNC2CCN(Cc3ccccc3)CC2)cc1 [TCMDC-140786], the “% Inhibition” value was 7.44%. For COc1cc(Cc2cnc(N)nc2N)cc(OCC(C)(C)C(=O)O)c1OC [TCMDC-137887], the “% Inhibition” value was -9.297%. In the case of NC(N)=NN=CC(=O)Nc1ccc(Cl)c(Cl)c1 [TCMDC-137466], the “% Inhibition” value is reported as -3.448%. For COc1c(C=NNc2nc(Nc3ccccc3)nc(Nc3ccccc3)n2)ccc(Br)c1O [TCMDC-125800], the “% Inhibition” value was 79.97%. With C=C[C@]1(C)C[C@@H](OC(=O)CSC2CN3CCC2C3)[C@@]2(C)C3C(=O)CC[C@@]3(CC[C@H]2C)[C@@H](C)[C@@H]1O (some centres unmarked) [TCMDC-139185] the “% Inhibition” value was 16.51%. C=CCOC1OC(COC(c2ccccc2)(c2ccccc2)c2ccccc2)C(OC(C)=O)C(OC(C)=O)C1NC(C)=O (centres unmarked) [TCMDC-131992] was tested, and the “% Inhibition” value was 13.79%. For Nc1nc(N)c2c(Cl)c(N3CCOCC3)ccc2n1 [TCMDC-137868], the “% Inhibition” value was -6.497%. For O=C(/C=C/c1ccc(Cl)c(Cl)c1)NCCCCN1CCC(c2c[nH]c3ccccc23)CC1 [TCMDC-139333], the “% Inhibition” value was -7.285%. In the case of Fc1cc(Cl)ccc1Nc1ccnc2cc(-c3ccc(CN4CCCCC4)o3)ccc12 [TCMDC-138396], the “% Inhibition” value is reported as 9.087%. For CCc1ccc(-n2c(=O)c3cccnc3n2CC(=O)NC2CCCC2)cc1 [TCMDC-125158], the “% Inhibition” value was -2.653%. With COc1cc2c(cc1OC)C(C(=O)Nc1ccc(C(F)(F)F)cc1)C(c1cccs1)N(C)C2=O (stereo not drawn) [TCMDC-123797] the “% Inhibition” value was 62.6%. For O=C(O)C(F)(F)F.OCCN1CCN(Cc2cccc(-c3ccc(-c4nc5cc(C(F)(F)F)ccc5[nH]4)s3)c2)CC1 [TCMDC-133028], the “% Inhibition” value was 0.1652%. With Cc1cccc2c(CON3C(N)=NC(N)=NC3(C)C)cccc12 [TCMDC-131325] the “% Inhibition” value was 30.52%. For NCCC(=O)Nc1ccc(-c2cnc3[nH]cc(-c4ccc(C(=O)O)cc4)c3c2)cn1 [TCMDC-136494], the “% Inhibition” value was 31.68%. COc1ccc(OC)c(C(O)C(C)NCc2cc(Cl)ccc2O)c1 (stereo not drawn) [TCMDC-137921] was tested, and the “% Inhibition” value was 36.34%. With Cc1ccc2nc(C)n(C3CCN(C(=O)Cc4ccccc4C)CC3)c2c1 [TCMDC-124795] the “% Inhibition” value was 76.45%. For FC(F)(F)c1ccc(-c2ccc(CNC3CCN(CCN4CCOCC4)CC3)cc2)cc1 [TCMDC-136025], the “% Inhibition” value was 39%. For CCCCN(CCCC)CCOc1cc2c(cc1OC)CCN2C(=O)/C=C/c1ccccc1Cl [TCMDC-141328], the “% Inhibition” value was 30.32%. For CN(CCCNC(=S)NC12CC3CC(CC(C3)C1)C2)CCCNc1ccnc2cc(Cl)ccc12 [TCMDC-137885], the “% Inhibition” value was 114.9%. For CNC(=O)c1ccccc1Nc1cc(Nc2cc(OC)ccn2)ncc1Cl [TCMDC-135054], the “% Inhibition” value was -20.04%. With O=C(NCc1ccc(Cl)c(Cl)c1)c1ccc(C2CCN(Cc3ccc4nc[nH]c4c3)CC2)cc1 [TCMDC-133069] the “% Inhibition” value was -61.63%. O=C(NC1CCN(c2ccnc3cc(Cl)ccc23)C1)c1ccc(C(F)(F)F)cc1 (stereo not drawn) [TCMDC-133661] was tested, and the “% Inhibition” value was 38.8%. With CCCN(CCC)CCOc1ccc(C(O)(C#CC(O)(c2ccc(OCCN(CCC)CCC)cc2)c2cccc(Cl)c2)c2cccc(Cl)c2)cc1 (centres unmarked) [TCMDC-137200] the “% Inhibition” value was 105.4%. For C=C[C@H]1CN(CCCCCCC)CC[C@H]1C[C@@H](Cc1ccnc2ccc(OC)cc12)OC(=O)[C@](OC)(c1ccccc1)C(F)(F)F [TCMDC-139560], the “% Inhibition” value was 78.38%. In the case of Cc1ccc2[nH]c3c(NCCN(C)C)ncnc3c2c1 [TCMDC-124581], the “% Inhibition” value is reported as -20.4%. With CC(=O)Nc1ccc(OCCCCN(Cc2ccccc2C(F)(F)F)c2ccc(C#N)c(C(F)(F)F)c2)c(Cl)c1 [TCMDC-132787] the “% Inhibition” value was 69.01%. For Cc1c(Cc2ccccc2)c(=O)oc2c(C)c3c(cc12)CN(CC(C)c1ccccc1)CO3 (centres unmarked) [TCMDC-125127], the “% Inhibition” value was 34.31%. With O=[N+]([O-])c1ccc(-c2ccc(C=NNc3nc(Nc4ccccc4)nc(Nc4ccccc4)n3)o2)cc1 [TCMDC-124230] the “% Inhibition” value was -25.78%. CC1(C)NC(N)=NC(=N)N1OCc1nc(N)nc(Nc2ccccc2)n1 [TCMDC-131613] was tested, and the “% Inhibition” value was 27.92%. For CCOc1c(CNCCCNc2nc3ccccc3[nH]2)cc(Br)cc1OC [TCMDC-140089], the “% Inhibition” value was 52.36%. With OC(CNc1ccnc(Nc2ccccc2)n1)c1ccc(C(F)(F)F)cc1 (stereo not drawn) [TCMDC-136598] the “% Inhibition” value was -1.002%. With CCCCCCCCCC(=O)NCC1CC(Br)=NO1 (stereo not drawn) [TCMDC-137735] the “% Inhibition” value was 4.616%. COc1ccc(CN(C)CCCOc2ccc(NC(=O)c3cccc4c(=O)c5cccc(F)c5[nH]c34)cc2)cc1OC [TCMDC-131846] was tested, and the “% Inhibition” value was 60.98%. For COc1ccc(C(=O)C2CCN(CCCCNC(=O)c3ccc(NC(=O)c4cc(Cl)cc(Cl)c4)cc3)CC2)cc1 [TCMDC-138228], the “% Inhibition” value was -14.09%. In the case of COc1ccc(NC(=O)[C@H](CC(C)C)Nc2cc(C)nc(NCc3cccc(C)c3)n2)cc1 [TCMDC-134891], the “% Inhibition” value is reported as -4.805%. For Cc1cccc(CN2CCCN(Cc3ccc(C(=O)Nc4ccc(C(C)(C)C)cc4)cc3)CC2)c1 [TCMDC-136434], the “% Inhibition” value was -28%. With O=C(NCc1ccc(F)cc1)Nc1ccc(-c2ccc(-c3nc4ccccc4[nH]3)cc2)cc1 [TCMDC-133299] the “% Inhibition” value was -2.169%. COc1cc(NCC(O)CNc2cc(OC)c3ccccc3n2)nc2ccccc12 [TCMDC-139360] was tested, and the “% Inhibition” value was 55.11%. For Cc1cc(N(C)C2CCN(C)C2)nc(Nc2ccc(Cl)cc2)n1 (stereo not drawn) [TCMDC-137010], the “% Inhibition” value was 65.31%. With COc1ccc(OCCCCON2C(N)=NC(N)=NC2(C)C)cc1 [TCMDC-131732] the “% Inhibition” value was 29.82%. COc1ccc(O)c(C(=O)c2cc(C(=O)NC3CCCCC3)c(=O)n(C3CCCCC3)c2)c1 [TCMDC-124510] was tested, and the “% Inhibition” value was 4.971%.
